Test [1] deals with High affinity nerve growth factor receptor (Homo sapiens) (UniProt P04629). Particulars: at 1 µM.
Test [2] has as its target BDNF/NT-3 growth factors receptor (Homo sapiens) (UniProt Q16620). The following applies: at 0.1 µM.
The target is the same in test [3]. The following applies: at 1 µM.
Test [4] deals with NT-3 growth factor receptor (Homo sapiens) (UniProt Q16288). The following applies: at 0.1 µM.
The target is the same in test [5]. The following applies: at 1 µM.
Test [6] deals with T1, Tyrosine-protein kinase TXK (Homo sapiens) (UniProt P42681).
T1 sequence (whole entry): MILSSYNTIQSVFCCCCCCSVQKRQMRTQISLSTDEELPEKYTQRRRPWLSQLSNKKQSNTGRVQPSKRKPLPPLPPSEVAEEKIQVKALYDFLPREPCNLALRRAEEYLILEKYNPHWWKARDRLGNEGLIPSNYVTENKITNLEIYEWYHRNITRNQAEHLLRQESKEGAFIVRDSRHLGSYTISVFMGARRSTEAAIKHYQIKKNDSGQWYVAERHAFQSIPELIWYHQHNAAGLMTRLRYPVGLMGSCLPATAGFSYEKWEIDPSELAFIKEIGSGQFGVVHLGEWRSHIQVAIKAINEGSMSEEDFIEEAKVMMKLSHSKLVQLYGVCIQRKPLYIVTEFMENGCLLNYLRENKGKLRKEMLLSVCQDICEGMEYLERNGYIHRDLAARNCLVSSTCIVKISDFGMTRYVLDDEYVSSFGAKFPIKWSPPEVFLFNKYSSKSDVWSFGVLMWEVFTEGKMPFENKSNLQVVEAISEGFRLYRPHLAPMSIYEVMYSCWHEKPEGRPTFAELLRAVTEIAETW
The following applies: at 0.1 µM.

Test [7] concerns the target T1, Tyrosine-protein kinase TXK (Homo sapiens). Particulars: at 1 µM.
Test [8] has as its target Non-receptor tyrosine-protein kinase TYK2 (Homo sapiens) (UniProt P29597). The following applies: at 0.1 µM.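 Further: each value is a mean of the inhibition readings.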
Test [9] addresses T2, Dual specificity protein kinase TTK (Homo sapiens) (UniProt P33981).
T2 sequence (whole entry): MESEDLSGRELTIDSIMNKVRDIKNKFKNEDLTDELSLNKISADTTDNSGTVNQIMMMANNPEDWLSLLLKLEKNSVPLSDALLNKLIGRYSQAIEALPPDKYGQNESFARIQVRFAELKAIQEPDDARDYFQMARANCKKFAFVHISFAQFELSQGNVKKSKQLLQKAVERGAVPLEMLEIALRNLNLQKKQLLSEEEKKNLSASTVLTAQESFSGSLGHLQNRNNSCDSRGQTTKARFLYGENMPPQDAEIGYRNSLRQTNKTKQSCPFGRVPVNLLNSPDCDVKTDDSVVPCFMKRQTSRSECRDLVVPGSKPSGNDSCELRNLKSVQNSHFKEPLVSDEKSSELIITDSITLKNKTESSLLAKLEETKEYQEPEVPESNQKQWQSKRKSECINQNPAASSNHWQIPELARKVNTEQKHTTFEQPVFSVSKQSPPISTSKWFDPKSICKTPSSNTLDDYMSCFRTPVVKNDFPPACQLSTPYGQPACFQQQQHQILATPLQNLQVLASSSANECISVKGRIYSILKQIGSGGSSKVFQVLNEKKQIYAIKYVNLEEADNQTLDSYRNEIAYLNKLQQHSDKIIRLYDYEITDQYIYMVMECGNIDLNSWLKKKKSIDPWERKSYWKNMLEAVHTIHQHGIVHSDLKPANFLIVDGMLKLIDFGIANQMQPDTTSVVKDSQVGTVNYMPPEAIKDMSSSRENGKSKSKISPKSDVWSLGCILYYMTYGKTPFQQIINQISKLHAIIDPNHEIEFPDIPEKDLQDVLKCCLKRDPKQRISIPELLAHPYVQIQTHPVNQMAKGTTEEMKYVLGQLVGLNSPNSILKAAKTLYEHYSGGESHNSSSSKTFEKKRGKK
The following applies: at 1 µM.

The target in test [10] is T3, Aurora kinase A (Homo sapiens) (UniProt O14965).
T3 sequence (whole entry): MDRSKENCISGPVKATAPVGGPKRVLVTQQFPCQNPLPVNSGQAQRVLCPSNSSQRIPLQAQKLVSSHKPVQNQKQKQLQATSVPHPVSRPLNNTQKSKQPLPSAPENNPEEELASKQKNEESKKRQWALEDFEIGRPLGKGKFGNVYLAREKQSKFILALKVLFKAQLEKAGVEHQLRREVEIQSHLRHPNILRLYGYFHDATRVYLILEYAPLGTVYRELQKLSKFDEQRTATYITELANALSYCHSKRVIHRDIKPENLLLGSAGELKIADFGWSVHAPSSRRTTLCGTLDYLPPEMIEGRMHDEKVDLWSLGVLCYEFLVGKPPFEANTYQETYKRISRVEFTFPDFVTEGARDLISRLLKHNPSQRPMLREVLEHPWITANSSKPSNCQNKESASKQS
The following applies: at 0.1 µM.

The target of test [11] is T3, Aurora kinase A (Homo sapiens). Particulars: at 1 µM.
Test [12] has as its target Aurora kinase B (Homo sapiens) (UniProt Q96GD4). Particulars: at 0.1 µM.
For test [13] the target is unchanged. The following applies: at 1 µM.
The target in test [14] is T4, Aurora kinase C (Homo sapiens) (UniProt Q9UQB9).
T4 sequence (whole entry): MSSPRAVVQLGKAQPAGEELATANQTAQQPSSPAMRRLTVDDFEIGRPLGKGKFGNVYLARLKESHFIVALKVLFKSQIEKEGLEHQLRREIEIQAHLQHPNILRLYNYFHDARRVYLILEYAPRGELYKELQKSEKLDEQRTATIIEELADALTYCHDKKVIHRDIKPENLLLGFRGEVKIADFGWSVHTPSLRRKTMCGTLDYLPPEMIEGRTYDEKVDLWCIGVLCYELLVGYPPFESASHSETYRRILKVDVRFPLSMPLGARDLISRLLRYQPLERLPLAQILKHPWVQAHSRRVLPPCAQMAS
The following applies: at 0.1 µM.

Test [15] deals with T4, Aurora kinase C (Homo sapiens). The following applies: at 1 µM.
Test [16] has as its target Serine/threonine-protein kinase 10 (Homo sapiens) (UniProt O94804). The following applies: at 0.1 µM.
The target is the same in test [17]. Particulars: at 1 µM.
For test [18], the target named is T5, Mitogen-activated protein kinase kinase kinase kinase 2 (Homo sapiens) (UniProt Q12851).
T5 sequence (whole entry): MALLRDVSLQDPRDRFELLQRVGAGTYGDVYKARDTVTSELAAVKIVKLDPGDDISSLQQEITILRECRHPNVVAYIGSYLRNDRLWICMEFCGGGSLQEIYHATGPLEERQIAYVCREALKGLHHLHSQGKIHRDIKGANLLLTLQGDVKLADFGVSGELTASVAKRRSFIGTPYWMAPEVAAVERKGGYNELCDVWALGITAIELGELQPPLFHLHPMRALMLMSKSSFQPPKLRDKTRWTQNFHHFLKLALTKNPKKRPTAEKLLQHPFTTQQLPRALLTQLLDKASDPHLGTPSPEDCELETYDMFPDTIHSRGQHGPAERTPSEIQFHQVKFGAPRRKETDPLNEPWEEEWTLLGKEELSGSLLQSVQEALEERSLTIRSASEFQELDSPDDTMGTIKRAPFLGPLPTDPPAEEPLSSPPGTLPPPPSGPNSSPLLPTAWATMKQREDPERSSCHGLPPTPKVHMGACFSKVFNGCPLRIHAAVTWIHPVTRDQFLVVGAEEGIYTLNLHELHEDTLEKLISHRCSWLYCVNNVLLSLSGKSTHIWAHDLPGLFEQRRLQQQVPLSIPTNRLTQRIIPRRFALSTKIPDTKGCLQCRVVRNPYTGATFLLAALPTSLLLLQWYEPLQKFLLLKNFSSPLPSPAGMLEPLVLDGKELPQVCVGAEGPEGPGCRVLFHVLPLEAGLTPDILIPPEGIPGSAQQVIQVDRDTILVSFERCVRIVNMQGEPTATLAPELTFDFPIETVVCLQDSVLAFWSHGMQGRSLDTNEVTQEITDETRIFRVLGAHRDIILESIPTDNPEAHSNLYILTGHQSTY
Particulars: at 0.1 µM.

The target in test [19] is T5, Mitogen-activated protein kinase kinase kinase kinase 2 (Homo sapiens). The following applies: at 1 µM.
Test [20] deals with Mitogen-activated protein kinase kinase kinase kinase 4 (Homo sapiens) (UniProt O95819). Particulars: at 0.1 µM.
Mitogen-activated protein kinase kinase kinase kinase 4 (Homo sapiens), sequence (O95819 2-1239 limits assumed): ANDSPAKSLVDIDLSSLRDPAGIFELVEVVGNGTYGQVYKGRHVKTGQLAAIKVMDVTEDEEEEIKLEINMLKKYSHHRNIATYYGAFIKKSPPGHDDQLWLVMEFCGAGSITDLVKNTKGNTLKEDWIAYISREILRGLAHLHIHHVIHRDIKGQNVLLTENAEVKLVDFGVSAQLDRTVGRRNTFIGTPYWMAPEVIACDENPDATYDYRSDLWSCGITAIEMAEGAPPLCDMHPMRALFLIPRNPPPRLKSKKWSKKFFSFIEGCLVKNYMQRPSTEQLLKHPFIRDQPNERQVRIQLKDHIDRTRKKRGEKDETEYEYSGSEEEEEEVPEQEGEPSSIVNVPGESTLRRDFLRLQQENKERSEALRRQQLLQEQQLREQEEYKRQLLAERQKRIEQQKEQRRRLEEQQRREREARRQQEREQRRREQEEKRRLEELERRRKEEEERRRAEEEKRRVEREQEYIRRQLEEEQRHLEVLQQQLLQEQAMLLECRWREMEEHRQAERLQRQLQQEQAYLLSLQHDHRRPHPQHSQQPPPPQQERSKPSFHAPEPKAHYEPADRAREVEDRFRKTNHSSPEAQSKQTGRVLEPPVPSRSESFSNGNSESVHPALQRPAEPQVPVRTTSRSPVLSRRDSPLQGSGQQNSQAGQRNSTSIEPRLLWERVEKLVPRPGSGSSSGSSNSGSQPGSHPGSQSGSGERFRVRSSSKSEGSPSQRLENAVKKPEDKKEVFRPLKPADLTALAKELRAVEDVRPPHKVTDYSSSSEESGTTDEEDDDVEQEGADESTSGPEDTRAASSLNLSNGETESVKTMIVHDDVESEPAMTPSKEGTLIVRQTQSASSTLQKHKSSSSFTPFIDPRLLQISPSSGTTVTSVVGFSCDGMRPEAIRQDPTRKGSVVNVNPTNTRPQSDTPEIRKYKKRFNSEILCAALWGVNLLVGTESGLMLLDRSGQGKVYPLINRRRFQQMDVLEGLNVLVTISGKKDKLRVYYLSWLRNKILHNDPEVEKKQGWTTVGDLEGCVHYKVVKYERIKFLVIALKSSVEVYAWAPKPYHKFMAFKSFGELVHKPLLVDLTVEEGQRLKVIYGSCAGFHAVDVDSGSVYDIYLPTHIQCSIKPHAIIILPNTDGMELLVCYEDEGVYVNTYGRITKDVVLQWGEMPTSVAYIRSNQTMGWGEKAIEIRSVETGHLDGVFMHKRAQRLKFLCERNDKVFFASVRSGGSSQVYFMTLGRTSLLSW

Serine/threonine-protein kinase 10 (Homo sapiens), sequence (O94804 whole entry, looked up): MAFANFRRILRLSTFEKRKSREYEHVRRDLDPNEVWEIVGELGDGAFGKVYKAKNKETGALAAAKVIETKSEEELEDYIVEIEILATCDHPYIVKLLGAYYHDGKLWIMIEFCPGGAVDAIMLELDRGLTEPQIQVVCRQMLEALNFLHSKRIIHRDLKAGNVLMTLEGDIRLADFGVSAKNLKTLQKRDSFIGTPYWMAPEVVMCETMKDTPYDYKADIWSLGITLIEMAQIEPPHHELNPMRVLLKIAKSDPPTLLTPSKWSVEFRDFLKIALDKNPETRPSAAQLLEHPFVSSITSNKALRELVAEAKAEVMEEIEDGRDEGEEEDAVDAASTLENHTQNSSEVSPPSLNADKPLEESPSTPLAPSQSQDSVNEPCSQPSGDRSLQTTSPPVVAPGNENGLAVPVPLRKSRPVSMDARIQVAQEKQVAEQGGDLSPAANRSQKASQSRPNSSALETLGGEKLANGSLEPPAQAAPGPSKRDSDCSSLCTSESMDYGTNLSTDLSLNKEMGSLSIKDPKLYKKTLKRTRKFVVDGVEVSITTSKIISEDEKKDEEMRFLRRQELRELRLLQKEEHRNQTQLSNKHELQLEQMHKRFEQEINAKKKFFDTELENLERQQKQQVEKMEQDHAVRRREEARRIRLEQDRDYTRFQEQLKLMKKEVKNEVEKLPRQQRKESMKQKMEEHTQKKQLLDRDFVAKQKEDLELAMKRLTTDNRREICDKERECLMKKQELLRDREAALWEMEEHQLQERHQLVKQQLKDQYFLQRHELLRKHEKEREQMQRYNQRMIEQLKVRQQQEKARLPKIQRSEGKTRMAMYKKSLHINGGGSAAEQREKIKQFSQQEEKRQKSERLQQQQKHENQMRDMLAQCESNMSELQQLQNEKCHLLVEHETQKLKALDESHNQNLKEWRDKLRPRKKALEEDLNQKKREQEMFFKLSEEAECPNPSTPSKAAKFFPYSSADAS
BDNF/NT-3 growth factors receptor (Homo sapiens), sequence (Q16620 32-822 limits assumed): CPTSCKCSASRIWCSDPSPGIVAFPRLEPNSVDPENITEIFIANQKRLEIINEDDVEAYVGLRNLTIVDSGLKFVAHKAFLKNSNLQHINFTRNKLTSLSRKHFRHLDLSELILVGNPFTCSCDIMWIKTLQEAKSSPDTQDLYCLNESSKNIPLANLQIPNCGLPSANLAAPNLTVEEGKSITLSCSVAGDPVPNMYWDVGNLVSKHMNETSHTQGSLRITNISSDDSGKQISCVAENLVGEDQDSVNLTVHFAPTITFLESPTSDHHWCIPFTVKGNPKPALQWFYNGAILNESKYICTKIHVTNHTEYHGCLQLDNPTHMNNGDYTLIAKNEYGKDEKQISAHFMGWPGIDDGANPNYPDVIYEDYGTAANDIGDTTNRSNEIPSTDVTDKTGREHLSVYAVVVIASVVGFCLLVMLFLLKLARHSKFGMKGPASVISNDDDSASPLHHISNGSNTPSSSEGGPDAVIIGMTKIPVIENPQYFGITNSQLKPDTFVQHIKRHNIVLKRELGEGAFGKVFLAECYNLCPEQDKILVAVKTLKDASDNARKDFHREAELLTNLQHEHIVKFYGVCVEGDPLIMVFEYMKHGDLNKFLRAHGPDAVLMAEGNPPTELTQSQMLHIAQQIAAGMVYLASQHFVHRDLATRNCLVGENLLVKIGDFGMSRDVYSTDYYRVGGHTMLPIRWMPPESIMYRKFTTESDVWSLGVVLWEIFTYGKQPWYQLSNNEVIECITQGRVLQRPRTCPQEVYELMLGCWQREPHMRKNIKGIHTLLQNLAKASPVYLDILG
NT-3 growth factor receptor (Homo sapiens), sequence (Q16288 32-839 limits assumed): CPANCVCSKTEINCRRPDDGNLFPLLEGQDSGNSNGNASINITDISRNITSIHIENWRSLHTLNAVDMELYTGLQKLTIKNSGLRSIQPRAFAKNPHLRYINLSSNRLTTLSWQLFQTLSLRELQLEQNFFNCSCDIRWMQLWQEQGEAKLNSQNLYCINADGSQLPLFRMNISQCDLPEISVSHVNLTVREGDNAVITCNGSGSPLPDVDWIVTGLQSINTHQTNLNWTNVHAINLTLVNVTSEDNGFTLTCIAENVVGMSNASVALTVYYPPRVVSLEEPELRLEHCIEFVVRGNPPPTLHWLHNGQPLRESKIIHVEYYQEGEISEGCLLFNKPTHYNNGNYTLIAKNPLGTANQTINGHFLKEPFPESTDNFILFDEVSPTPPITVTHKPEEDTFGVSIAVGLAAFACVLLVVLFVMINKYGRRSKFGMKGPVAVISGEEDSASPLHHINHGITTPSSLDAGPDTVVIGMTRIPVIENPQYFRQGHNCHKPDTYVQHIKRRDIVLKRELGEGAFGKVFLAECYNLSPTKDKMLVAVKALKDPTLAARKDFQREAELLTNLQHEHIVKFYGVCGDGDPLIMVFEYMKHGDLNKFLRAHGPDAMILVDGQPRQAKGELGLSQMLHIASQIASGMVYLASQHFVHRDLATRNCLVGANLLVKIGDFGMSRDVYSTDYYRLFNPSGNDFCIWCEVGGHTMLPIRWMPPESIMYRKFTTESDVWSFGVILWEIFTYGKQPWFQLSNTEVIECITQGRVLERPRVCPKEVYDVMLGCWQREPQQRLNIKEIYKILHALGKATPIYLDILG
High affinity nerve growth factor receptor (Homo sapiens), sequence (P04629 33-796 limits assumed): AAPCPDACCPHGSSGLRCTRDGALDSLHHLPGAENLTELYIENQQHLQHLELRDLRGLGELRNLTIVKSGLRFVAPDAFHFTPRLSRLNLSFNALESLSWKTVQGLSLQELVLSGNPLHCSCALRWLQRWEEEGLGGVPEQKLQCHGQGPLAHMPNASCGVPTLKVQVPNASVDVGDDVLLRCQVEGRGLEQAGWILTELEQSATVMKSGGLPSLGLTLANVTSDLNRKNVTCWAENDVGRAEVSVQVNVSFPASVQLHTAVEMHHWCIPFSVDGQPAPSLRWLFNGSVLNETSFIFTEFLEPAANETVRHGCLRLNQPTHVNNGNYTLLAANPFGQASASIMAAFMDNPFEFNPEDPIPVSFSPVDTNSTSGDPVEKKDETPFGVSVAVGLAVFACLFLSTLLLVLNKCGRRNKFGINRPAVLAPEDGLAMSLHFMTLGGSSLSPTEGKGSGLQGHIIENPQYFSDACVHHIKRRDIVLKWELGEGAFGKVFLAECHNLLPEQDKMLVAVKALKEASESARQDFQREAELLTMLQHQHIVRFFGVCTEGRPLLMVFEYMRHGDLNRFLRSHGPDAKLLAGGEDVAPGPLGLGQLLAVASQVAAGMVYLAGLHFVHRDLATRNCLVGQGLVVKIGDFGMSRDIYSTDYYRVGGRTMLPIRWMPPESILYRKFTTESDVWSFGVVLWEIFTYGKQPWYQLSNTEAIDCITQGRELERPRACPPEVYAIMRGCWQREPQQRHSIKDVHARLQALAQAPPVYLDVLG
Aurora kinase B (Homo sapiens), sequence (Q96GD4 whole entry): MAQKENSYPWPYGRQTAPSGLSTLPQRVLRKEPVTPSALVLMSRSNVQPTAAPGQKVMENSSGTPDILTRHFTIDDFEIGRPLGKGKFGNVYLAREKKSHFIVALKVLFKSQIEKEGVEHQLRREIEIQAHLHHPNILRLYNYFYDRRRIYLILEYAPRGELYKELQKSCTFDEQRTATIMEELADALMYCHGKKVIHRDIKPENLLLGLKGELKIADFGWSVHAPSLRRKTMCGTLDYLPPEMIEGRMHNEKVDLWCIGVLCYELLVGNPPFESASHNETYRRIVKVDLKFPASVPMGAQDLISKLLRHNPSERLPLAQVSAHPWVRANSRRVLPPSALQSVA

Broadly, the inhibition is the drop in the measured response relative to a control, in per cent. As to `COc1cc(Nc2nccc(Nc3ccc4c(C)n[nH]c4c3)n2)cc(OC)c1OC`, the inhibition in test [1] was 64.1%; in test [2], 4.63%; in test [3], 41%; in test [4] it was -0.03%; in test [5] it was 17.3%; in test [6], 23.9%. Further, the inhibition was 61.9% in test [7]; -1.55% in test [8]; 8.41% in [9]; 10.2% in [10]; 66.5% in test [11]; 5.08% in test [12]. Also, the inhibition in test [13] is 24.2%; in test [14], 7.34%; in [15], 79.7%; in [16] it was 26.1%; in test [17], 77.6%; in test [18], 3.12%. Further, the inhibition in [19] was 7.42%; in test [20], 2.17%.

For `[O-][S+]1CCN(Cc2ccc(-c3ccc4ncnc(Nc5ccc(OCc6cccc(F)c6)c(Cl)c5)c4c3)o2)CC1`, the inhibition was 3.26% in test [1]; 3.51% in test [2]; 2.84% in test [3]; 2.99% in test [4]; 3.32% in [5]; -0.35% in test [6]. In addition, the inhibition in test [7] is 5.13%; in [8], -1.86%; in [9], 13.9%; in test [10] it was 4.7%; in test [11], 4.74%; in test [12], 4.97%. In addition, the inhibition in test [13] turned out to be 9.46%; in test [14] it was 0.94%; in test [15], 6.06%; in test [16], 9.61%; in test [17], 15.9%; in [18], 1.81%. Also, the values for the inhibition in test [19] and in test [20] were 5.19% and 7.46%, respectively.

On to `COC(=O)Nc1nc2ccc(S(=O)(=O)c3ccc(NC(=O)Nc4cc(C(F)(F)F)ccc4F)cc3)cc2[nH]1`, for which the inhibition in [1] was determined as 2.05%; in [2], 0.88%; in test [3] it was 3.21%; in [4], 1.98%; in test [5], 3.91%; in [6], 2.55%. The inhibition in [7] is 4.65%; in test [8] it was -1.55%; in test [9], 10.5%; in test [10], 3.13%; in [11] it was 8.25%; in test [12], 3.7%. Moreover, the inhibition in test [13] was 7.15%; in test [14], 0.87%; in test [15] it was 14.1%; in test [16] it was 3.49%; in test [17], 10.6%; in test [18], -0.09%. The results for the inhibition in test [19] and in test [20] were 1.67% and 2.49%, respectively.

For the compound `COc1ccc(CNC(=O)c2ccc(-c3cc(-c4nnc(C)o4)ccc3C)cc2)cc1`, the inhibition was -1.3% in [1]; 1.54% in test [2]; 4.36% in test [3]; 2.79% in test [4]; 5.45% in [5]; 3.95% in test [6]. In addition, the inhibition in test [7] was 3.7%; in [8] it was 0.15%; in [9], 6.7%; in [10], -0.94%; in test [11], 4.73%; in test [12], 5.79%. The inhibition in test [13] is 6.54%; in test [14] it was 2.85%; in test [15], -5.63%; in [16] it was 13.2%; in [17], 20.7%; in test [18], 4%. The inhibition in [19] is 6.93%; in test [20], 3.14%.

(Values after ChEMBL document CHEMBL1961873, “Compounds: GSK PKIS; Assays: Nanosyn kinase panel” (2012).)
